Data published in PubChem BioAssay (Tox21).
Where “and” joins values, the source holds several entries; their conditions need not be identical. Identical values can stand only once. Results filed as inconclusive are left out. Where a call stands in place of a potency, no number is given. The source holds several records for some structures; these can differ, active in one and inactive in another. Calls of active or inactive are those of the source. The call rests on the fitted dose curve; in most records, active means well fitted activation curve with a large enough effect in the repeat runs; inconclusive means weak or mixed curves, or effect the other way; inactive means no such curve, though single readings can be large or run the other way.

experiment: qHTS assay to identify small molecule agonists of the estrogen related receptor signaling pathway with the pleiotropic PPARgamma coactivator (PGC) from Tox21 10K library (AID 1224842); conditions: PGC/ERR reporter cell line, luciferase ONE-Glo, 18 h; series mostly up to 92.4 µM; activation: at the top concentration; further: nearly all actives have a fitted effect of over 15% in size
Source text: National Center for Advancing Translational Sciences [NCATS] NIH Chemical Genomics Center [NCGC] U.S. Environmental Protection Agency [EPA] National Institutes of Environmental Health Sciences [NIEHS] National Toxicology Program [NTP] Assay overview: Estrogen related receptors (ERRs), the first orphan nuclear receptors discovered, play an important role in the control of cellular energy metabolism. ERRs are required for high-energy production in response to the environmental challenges. The pleiotropic PPARgamma coactivator (PGC) is a major partner of ERR and a key regulator in energy homeostasis. Together they have been implicated in the etiology of metabolic disorders such as Type 2 diabetes and metabolic syndrome. ERR-alpha was also identified as an adverse marker for breast cancer progression; ERR-alpha-positive tumors have a poor prognosis. To screen and to identify environmental compounds that perturb the PGC/ERR signaling pathways could provide valuable information for potential therapeutic or preventive measures in the treatment of metabolic disease. For identifying PGC/ERR agonists, PGC/ERR cell line (provided by NTP) has been used to screen Tox21 10K library.
Assay Protocol Summary: The PGC/ERR cells were dispensed at 2,000 cells/5 ul/well in 1536-well white plates using a Multidrop dispenser. After the assay plates were incubated at a 37 C/5% CO2 incubator for 6 hours, 23 nL of compounds dissolved in DMSO, positive and negative controls or DMSO only was transferred to the assay plate by a pin tool. The plates were incubated at 37 C for 18 hours. 4 ul/well of One-Glo reagent was added into the assay plates using a Flying Reagent Dispenser. After 30-minute incubation at room temperature, the luminescence intensity in the plates was measured using a ViewLux plate reader.
Potency means the concentration at half of the fitted maximal effect.

Row | Compound | Potency | activation
1 | Brc1ccc(Oc2cc(Br)c(Br)cc2Br)c(Br)c1 | inactive | 
2 | CCC(C)(c1ccc(O)cc1)c1ccc(O)cc1 | inactive | 
3 | CCOCN(C(=O)CCl)c1c(C)cccc1CC | inactive | 
4 | CC(C)c1ccc(CO)cc1 | inactive | 
5 | Nc1ccc(Cl)cc1N | 8.98 µM (active) and 386 nM (active) | 
6 | CCC(C)c1ccc(O)cc1 (stereo not given) | inactive | 
7 | O=[N+]([O-])c1ccc(O)c([N+](=O)[O-])c1 | inactive | 
8 | CCCCN(CC)c1c([N+](=O)[O-])cc(C(F)(F)F)cc1[N+](=O)[O-] | inactive | 
9 | CCOC(=O)C(C)OC(=O)c1cc(Oc2ccc(C(F)(F)F)cc2Cl)ccc1[N+](=O)[O-] (stereo not given) | inactive | 
10 | OCC(O)CO | inactive | 
11 | Oc1ccc(-c2ccccc2)cc1 |  | 3.23% (inactive)
12 | CCOC(=S)S | inactive | 
13 | CCN(CC)C(=O)SCc1ccc(Cl)cc1 | inactive | 
14 | O=[N+]([O-])c1cccc2ccccc12 | inactive | 
15 | Cc1ccc2c(c1N)C(=O)c1ccccc1C2=O | 19.1 µM (active) and 9.69 µM (active) | 
16 | Nc1c(Cl)cc([N+](=O)[O-])cc1Cl | inactive | 
17 | NNC(N)=S | inactive | 
18 | CCOc1cc(Oc2ccc(C(F)(F)F)cc2Cl)ccc1[N+](=O)[O-] | inactive | 
19 | ClC1C(Cl)C(Cl)C(Cl)C(Cl)C1Cl (stereo not given) | inactive | 
20 | C[C@]12CCC(=O)C(O)=C1CC[C@@H]1[C@@H]2CC[C@]2(C)C(=O)CC[C@@H]12 | inactive | 

Row | Compound | Potency | activation
21 | N#Cc1cc(Br)c(O)c(Br)c1 | inactive | 
22 | c1ccc(N=Nc2ccccc2)cc1 | inactive | 
23 | C=C(C)C(=O)OCC1CO1 (stereo not given) | inactive | 
24 | C#CCOS(=O)OC1CCCCC1Oc1ccc(C(C)(C)C)cc1 (stereo not given) | inactive | 
25 | CC(C)C(=O)OCC(C)(C)C(OC(=O)C(C)C)C(C)C (stereo not given) | inactive | 
26 | Cc1cccc(N)c1N | inactive and 15.4 µM (active) | 
27 | C=C(C)[C@H]1Cc2c(ccc3c2O[C@@H]2COc4cc(OC)c(OC)cc4[C@@H]2C3=O)O1 | inactive | 
28 | c1nc[nH]n1 | inactive | 
29 | C1=Cc2cccc3cccc1c23 | inactive | 
30 | CCC(C)c1cc([N+](=O)[O-])cc([N+](=O)[O-])c1O (stereo not given) | inactive | 
31 | NNC(=S)NN | inactive | 
32 | O=Cc1ccco1 | inactive | 
33 | Cc1ccc(OP(=O)(Oc2ccc(C)cc2)Oc2ccc(C)cc2)cc1 | inactive | 
34 | c1ccc(NNc2ccccc2)cc1 | inactive | 
35 | O=P(Oc1ccccc1)(Oc1ccccc1)Oc1ccccc1 | inactive | 
36 | CCC(C)(C)c1ccc(O)cc1 | inactive | 
37 | Nc1ccc(Cl)c(Cl)c1 | inactive | 
38 | NCc1cccnc1 | inactive | 
39 | COP(=O)(OC)OC | inactive | 
40 | CC(C)(c1cc(Cl)c(O)c(Cl)c1)c1cc(Cl)c(O)c(Cl)c1 | inactive | 
